A short description of assay [1]: reducers of endogenous Her2 protein level, primary screen, SKBR3 breast tumor cells, AlphaScreen, ATP viability (AID 461;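 active = Her2 level under about 52% in both replicate screens, with viability over 70% of control, limit read from the data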;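 as to Her2 level: lower value means less Her2 protein in the cells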;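 as to viability: percent of carrier control wells set as 100% viability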). The conditions noted are these: 18-24 h, measured here: SKBR3 viability, ATP luminescence, at 10 µM. For orientation: Bead proximity is the source of the signal in Alpha formats.
Assay [2] addresses Receptor tyrosine-protein kinase erbB-2 (Homo sapiens) (UniProt P04626). The assay is described as above. To be noted: 18-24 h, at 10 µM, stronger effect = lower value.
Assay [3] in a line: SK-BR-3 cell growth inhibitors, pilot screen, 24 h, human (AID 572;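 active = viability at or below 10% of carrier control in both of two separate runs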;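 also: compound exposure lasted between 18 and 24 h rather than exactly 24 h; 100% = carrier-treated control wells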). To be noted: SK-BR-3 viability, CellTiter-Glo luminescence, at 10 µM, stronger effect = lower value.
Assay [4] in a line: HUVEC growth inhibition – cell-based, human, primary screen (AID 575;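 active = viability at or below 30% in both replicate assays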;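 also: 100% = median of untreated cell wells with 0.1% DMSO on each plate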). To be noted: HUVEC proliferation, CellTiter-Glo luminescence, 72 h; at 10 µM; stronger effect = lower value. (In general: Cellular ATP, detected with luciferase, serves as a proxy for viable cell number.)
Assay [5] can be described thus: growth inhibitors of H69AR lung tumor, primary screen, human, duplicate replicates (AID 580;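 active = viability at or under a set limit in both replicates, limit being median viability minus 3 SD, cut at about 48% in these data, passing the limit was not always enough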;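 also: 100% = mean luminescence of untreated wells and 0% = no signal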). The conditions noted are these: H69AR lung tumor cells viability, ATP luminescence, 72 h; at 10 µM; stronger effect = lower value.
The nature of assay [6]: reversal of MRP1-mediated doxorubicin resistance, pilot screen, H69AR cells, doxorubicin co-treatment (AID 601;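 active = viability loss from added drug above about 55%, and viability with drug at most 40%, in both replicates, limit read from the data, passing the limit was not always enough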). To be noted: CellTiter-Glo, 72 h, at 10 µM; for differential viability (reversal): stronger effect = higher value.
Assay [7] is described as follows: 384-well plate pilot, post-Golgi transport modulator project, inhibition of yeast transport mutant growth (AID 636; in the data active = inhibition above about 31%). To be noted: absorbance 615 nm, about 18 h, stronger effect = higher value.
Assay [8] is described as follows: growth suppression of yeast trafficking mutant, preliminary HTS, modulators of trafficking downstream of Golgi apparatus project, 1536-format plate, OD 615 nm (AID 637; in the data active = inhibition above about 30%). The conditions noted are these: yeast transport mutant growth, absorbance 615 nm, 18 h; stronger effect = higher value.
The nature of assay [9]: OD615 S. cerevisiae growth inhibition, permissive medium, pilot counter-assay, permissive growth control for S. cerevisiae lifespan shortening project (AID 705;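 active = growth inhibition above 25% in both replicates, a cutoff set 3 SD above the mean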). The conditions noted are these: OD615, 24 h, at 10 µM, stronger effect = higher value.
Assay [10] is described as follows: Restrictive medium S. cerevisiae growth inhibition, OD615, pilot screen of yeast lifespan reduction project, restrictive growth control (AID 706;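 active = growth inhibition above a set limit, 3 SD over mean compound inhibition, in both replicates, cut at about 43% in these data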;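 also: modified DeaD lifespan yeast strain shifted to restrictive glucose medium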). To be noted: OD615, 48 h, at 10 µM, stronger effect = higher value.
A short description of assay [11]: viability gain of MRP-1-high H69AR cells under doxorubicin, pilot screen, MRP-1 activator project, CellTiter-Glo, duplicate (AID 807;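 active = viability increase at or above a cutoff of the median across tested compounds plus 3 SD, cut at about 8.5% in these data, passing the limit was not always enough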;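 also: compound pretreatment 18-22 h then 72 h combined with doxorubicin; 0% = doxorubicin alone and 100% = vehicle without doxorubicin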). To be noted: H69AR viability with doxorubicin, CellTiter-Glo luminescence; at 10 µM; stronger effect = higher value.
Assay [12] is described as follows: growth suppression of beta-catenin knockout HCT116, pilot screen, human colon tumor cells (AID 823;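 active = cell viability at or below a set limit in both duplicate runs, the limit being the all-compound median minus 4 SD, cut at about 23% in these data, passing the limit was not always enough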;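 also: 0% = wells killed by 20 µM Hyamine and 100% = untreated DMSO cell wells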). The conditions noted are these: CellTiter-Glo, 60 h, at 10 µM, stronger effect = lower value.
A short description of assay [13]: growth suppression of PTEN-deleted HCT116, pilot screen, cell-based, HCT116 clonal line, CellTiter-Glo (AID 824;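 active = viability at or below 27.92% in each of two runs, the all-compound median minus 4 SD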;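 also: 0% = 20 µM Hyamine control and 100% = vehicle cell control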). The conditions noted are these: 60 h, at 10 µM, stronger effect = lower value.
Assay [14] is described as follows: inhibitors of the yeast RAM network, pilot screen, dse1pr::URA3 reporter, 5-FOA selection (AID 869;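 active = inhibition over a set limit, the all-compound mean plus 3 SD, in both replicate runs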;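 also: 0% = DMSO wells with no growth and 100% = 10 µM 1-NA-PP1 with full growth; RAM network block rescues cells from 5-FOA so hits raise OD615 growth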). To be noted: S. cerevisiae dse1pr::URA3 5-FOA growth, OD615, 2 d; at 10 µM; stronger effect = higher value; strain carries analog-sensitive mutant Cbk1 kinase.
A short description of assay [15]: RAM signaling pathway blockade in yeast – S. cerevisiae, Pdr1DBD-CYC8 efflux-inhibited sensitized strain, primary screen (AID 1298).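 Also: 0% = DMSO untreated cells without growth and 100% = 10 µM 1-NA-PP1 full growth; higher means more yeast growth rescued from 5-FOA killing.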 To be noted: S. cerevisiae cbk1-as DSE1-URA3 strain, 5-FOA growth OD615, 2 d; at 50 µM; stronger effect = higher value.
The mark [16] stands for this setting: H69AR cells + 2 uM doxorubicin, measured here: viability with 2 uM doxorubicin, stronger effect = lower value.
Where [17] appears, read: H69AR cells, compound alone cytotoxicity.

Each structure is given as a SMILES string. Records with an inconclusive call do not appear. The source made the active and inactive calls.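 The calls were made as follows, unless noted: active = RAM network inhibition above 8.4% in each of two replicates, 3 SD over the compound average; inconclusive = above 8.4% inhibition in only one replicate; inactive = 8.4% inhibition or less in each replicate.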

From PubChem BioAssay come the findings set out here.

Sequence of Receptor tyrosine-protein kinase erbB-2 (Homo sapiens) (P04626 whole entry, looked up): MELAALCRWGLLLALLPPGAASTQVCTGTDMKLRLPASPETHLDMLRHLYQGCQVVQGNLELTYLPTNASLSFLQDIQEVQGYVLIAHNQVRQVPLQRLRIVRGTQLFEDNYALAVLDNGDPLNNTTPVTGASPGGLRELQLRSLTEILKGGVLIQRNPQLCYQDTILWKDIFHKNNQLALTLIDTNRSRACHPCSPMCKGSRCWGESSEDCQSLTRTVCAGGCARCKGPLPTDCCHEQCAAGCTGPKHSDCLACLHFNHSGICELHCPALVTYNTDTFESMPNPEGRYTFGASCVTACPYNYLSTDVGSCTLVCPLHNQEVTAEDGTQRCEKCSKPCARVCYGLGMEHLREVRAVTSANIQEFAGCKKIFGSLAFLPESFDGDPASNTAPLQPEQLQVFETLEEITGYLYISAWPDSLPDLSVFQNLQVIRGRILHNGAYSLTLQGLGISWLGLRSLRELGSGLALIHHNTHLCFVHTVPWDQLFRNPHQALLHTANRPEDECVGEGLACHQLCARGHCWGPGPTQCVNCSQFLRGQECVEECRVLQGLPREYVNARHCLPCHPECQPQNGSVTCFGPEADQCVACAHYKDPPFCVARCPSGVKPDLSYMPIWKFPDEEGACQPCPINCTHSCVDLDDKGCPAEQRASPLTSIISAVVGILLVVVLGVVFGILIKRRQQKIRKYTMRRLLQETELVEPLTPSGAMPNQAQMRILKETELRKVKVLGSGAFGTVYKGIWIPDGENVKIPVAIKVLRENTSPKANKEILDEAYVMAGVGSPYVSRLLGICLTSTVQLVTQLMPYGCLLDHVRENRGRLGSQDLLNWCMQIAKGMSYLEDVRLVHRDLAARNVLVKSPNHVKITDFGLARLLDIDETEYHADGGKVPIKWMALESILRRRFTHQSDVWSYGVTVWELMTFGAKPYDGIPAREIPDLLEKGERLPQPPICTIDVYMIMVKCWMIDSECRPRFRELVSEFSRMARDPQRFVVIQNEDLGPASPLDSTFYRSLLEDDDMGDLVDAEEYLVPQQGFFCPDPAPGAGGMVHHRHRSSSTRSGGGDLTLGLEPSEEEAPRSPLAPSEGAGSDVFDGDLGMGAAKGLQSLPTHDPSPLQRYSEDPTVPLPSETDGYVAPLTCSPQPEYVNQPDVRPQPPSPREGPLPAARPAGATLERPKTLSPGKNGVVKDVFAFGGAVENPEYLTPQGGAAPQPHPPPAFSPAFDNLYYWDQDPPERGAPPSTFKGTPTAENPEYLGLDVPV

As a reminder, the viability is a read-out of living cells in per cent, often relative to untreated cells. The inhibition is the relative decrease from the control value, in per cent. Consider `COc1ccc(-c2nnc(SCC(=O)N3CCOCC3)o2)cc1OC`, for which the viability in [1] is 91%; in assay [3], 91% (inactive); in assay [4] it was 89.4% (inactive); in assay [5], 96.1% (inactive); in assay [6] (setting [16]) it was 92.7%; in assay [6] (setting [17]) it was 96.1%. Further, the viability is 103% (inactive) in [12] and 110% (inactive) in [13]. In addition, the Her2 level in [2] is 96% (inactive). Moreover, the differential viability (reversal) in [6] (H69AR cells + 2 uM doxorubicin) is 3.41% (inactive). Moreover, the values for the inhibition in assay [7], in assay [8] and in assay [14] were -1.2% (inactive), -6.89% (inactive) and 1.16% (inactive), respectively. Moreover, the growth inhibition in assay [9] was 1.14% (inactive); in assay [10] it was -3.02% (inactive). Further, in [11], the viability increase is -1.32% (inactive). In [15], the RAM network inhibition was 1.27% (inactive).

As for `CC(=O)Nc1cc(N2C(=O)CCC2=O)ccc1Cl`, the viability in assay [1] was 93%; in [3], 93% (inactive); in assay [4], 110% (inactive); in [5] it was 103% (inactive); in assay [6] (setting [16]), 90.5%; in [6] (setting [17]), 103%. For the same molecule, the viability in [12] was 102% (inactive); in assay [13], 103% (inactive). Also, in assay [2], the Her2 level was 97% (inactive). The differential viability (reversal) in assay [6] (H69AR cells + 2 uM doxorubicin) was 12.4% (inactive). Besides, the inhibition in [7] was 0.4% (inactive); in [8], 6.45% (inactive); in assay [14] it was 1.19% (inactive). In addition, the growth inhibition in [9] is -10.2% (inactive); in assay [10] it was -12.5% (inactive). Moreover, the viability increase in assay [11] was -1.29% (inactive). The RAM network inhibition in assay [15] is 1.88% (inactive).

`CC(=O)N1c2c(cc(Br)cc2S(=O)(=O)N2CCN(c3ccccn3)CC2)CC1C` (stereo not given): the viability in [1] was 80.5%; in [3] it was 80.5% (inactive); in [4], 64.9% (inactive); in assay [5], 86.6% (inactive); in assay [6] (setting [16]) it was 90.2%; in assay [6] (setting [17]), 86.6%. Moreover, the viability in assay [12] is 99.1% (inactive); in assay [13], 95.6% (inactive). Also, the Her2 level in assay [2] is 106% (inactive). In addition, the differential viability (reversal) in assay [6] (H69AR cells + 2 uM doxorubicin) is -3.56% (inactive). Also, the values for the inhibition in assay [7], in assay [8] and in [14] were -1.05% (inactive), 24.6% (inactive) and 0.77% (inactive), respectively. The growth inhibition in assay [9] was 6.66% (inactive); in assay [10], 1.97% (inactive). For the same molecule, the viability increase in [11] is 1.49% (inactive). In addition, in assay [15], the RAM network inhibition is 0.3% (inactive).

Turning to `Cc1nc2sc(C(c3cccs3)N3CCOCC3)c(O)n2n1` (stereo not given), the viability in assay [1] is 90%; in assay [3], 90% (inactive); in assay [4], 94.8% (inactive); in assay [5], 88.6% (inactive); in [6] (setting [16]), 93.4%; in assay [6] (setting [17]) it was 88.6%. Further, the viability in [12] was 107% (inactive); in [13], 94.2% (inactive). The Her2 level in assay [2] was 100% (inactive). Besides, the differential viability (reversal) in assay [6] (H69AR cells + 2 uM doxorubicin) is -4.79% (inactive). Further, the inhibition in assay [7] is -7.73% (inactive); in assay [8], -0.83% (inactive); in assay [14], 1.54% (inactive). For the same molecule, the growth inhibition in assay [9] was -7.23% (inactive); in assay [10], -11.9% (inactive). Also, the viability increase in assay [11] is -0.31% (inactive). In addition, the RAM network inhibition in assay [15] was 1.99% (inactive).

With `O=C(C1CCCN1S(=O)(=O)c1cccc2cccnc12)N1CCn2c1nc1ccccc12` (stereo not given), the viability was 100% in assay [1]; 100% (inactive) in assay [3]; 64.9% (inactive) in [4]; 94.1% (inactive) in assay [5]; 92.6% in assay [6] (setting [16]); 94.1% in assay [6] (setting [17]). The figures for the viability in [12] and in [13] were 97.4% (inactive) and 101% (inactive), respectively. Further, the Her2 level in assay [2] was 84.5% (inactive). The differential viability (reversal) in assay [6] (H69AR cells + 2 uM doxorubicin) was 1.47% (inactive). Moreover, the values for the inhibition in assay [7], in assay [8] and in [14] were 0.9% (inactive), 4.67% (inactive) and 0.235% (inactive), respectively. Also, the growth inhibition in assay [9] was -4.09% (inactive); in assay [10] it was 4.54% (inactive). Further, the viability increase in assay [11] was 0.79% (inactive). In addition, the RAM network inhibition in assay [15] was 1.58% (inactive).
